GCN5L2 inh – qHTS Assay for Inhibitors of GCN5L2; GCN5L2 HAT assay, ThioGlo1 CoA-SH fluorescence; Potency, µM (titrated, usually from 58.9 µM), for inactives: at the highest dose activity change, negative = inhibition, actives largely listed as inhibitors; 390,000 compounds, 0.21% hits; AID 504327, 2011; further: potency means the concentration at half of the fitted maximal effect; on the % scale 0 is the no-effect control and ±100 the full control effect
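Titration-based screen in which CoA formation is detected via maleimide probe ThioGlo1 (50uM) turning fluorescent on thiol reaction; substrates H3(1-25) 75uM and acetyl-CoA 70uM, GCN5L2 20nM, 20 min incubation at room temperature.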
BLM helicase inh – qHTS Assay for Inhibitors of Bloom's syndrome helicase (BLM). RecQ-like DNA helicase BLM (Homo sapiens), P54132. recombinant BLM DNA unwinding, fluorescence dequenching. Potency, µM (titrated, usually from 56.1 µM), without a hit: at the top dose activity change, negative = inhibition, most hits filed as inhibitors. 350,000 compounds, 0.2% hits;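 further: potency means the concentration at half of the fitted maximal effect; plate controls were vehicle for no effect and no enzyme for full effect; nearly all actives have a fitted effect of over 35% in size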
PI5P4Ka inh – qHTS for Inhibitors of phosphatidylinositol 5-phosphate 4-kinase (PI5P4K) | PI5P4Kalpha enzyme, ADP-Glo luminescence, 60 min; active compounds read low | 330,000 compounds, 1.2% hits | max response, % | AID 652105, 2013; active means max response of -50% or lower; inconclusive means between -30% and -50%; inactive means -30% or higher; further: value at the top dose of about 77 µM; on the % scale 0 is the no-effect control and ±100 the full control effect
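Compounds were pin-transferred onto PI5P4Kalpha and substrate in HEPES pH 7.4 buffer with EGTA, CHAPS and 5% DMSO. ATP (5 microM final) started the reaction, which ran 60 minutes at room temperature before ADP-Glo detection.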
FEN1 inh-1 – qHTS Assay for the Inhibitors of Human Flap endonuclease 1 (FEN1); P39748; Recombinant FEN1 flap cleavage, fluorescence, 15 min; Potency, µM (doses to about 114 µM), without a hit: at the highest dose activity change, negative = inhibition, most hits filed as inhibitors; 390,000 compounds, 0.35% hits; AID 588795, 2011; further: potency means the concentration at half of the fitted maximal effect; on the % scale 0 is the no-effect control and ±100 the full control effect; nearly all actives have a fitted effect of over 65% in size
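Steps: FEN1 (10 nM) dispensed; compound added by pin tool; 15 min at room temperature; substrate added to 50 nM final; reads at 0 min and 15 min; data normalized and fitted (four-parameter Hill).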
APEX1 inh – qHTS Assay for Inhibitors of the Human Apurinic/apyrimidinic Endonuclease 1 (APE1). DNA repair nuclease/redox regulator APEX1 (Homo sapiens), P27695. recombinant APE1, TAMRA/BHQ-2 abasic DNA cleavage fluorescence. Potency, µM (doses to about 65.8 µM), for inactives: at the highest dose activity change, negative = inhibition, usual class: inhibitors. 350,000 compounds, 0.35% hits;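 further: potency means the concentration at half of the fitted maximal effect; plate controls were vehicle for no effect and reference inhibitor for full effect; nearly all actives have a fitted effect of over 55% in size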
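Substrate: short duplex with […] THF abasic site, 5'-TAMRA and 3'-BHQ-2, 50 nM final. APE1 at 0.75 nM, preincubated 15 min RT with compound. Fluorescence increase from first to third read measured activity.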
RECQ1 inh – qHTS Assay for Inhibitors of RecQ-Like Dna Helicase 1 (RECQ1); ATP-dependent DNA helicase Q1 (Homo sapiens), P46063; RECQ1 DNA unwinding, red fluorescence kinetic read; Potency, µM (highest dose often 57.3 µM), without a hit: at the highest dose activity, negative = inhibition, usual class: inhibitors; 240,000 compounds, 0.54% hits; AID 2549, 2010;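 further: potency means the concentration at half of the fitted maximal effect; plate controls were vehicle for no effect and no enzyme for full effect; nearly all actives have a fitted effect of over 30% in size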
Target sequence (P46063 whole entry, looked up): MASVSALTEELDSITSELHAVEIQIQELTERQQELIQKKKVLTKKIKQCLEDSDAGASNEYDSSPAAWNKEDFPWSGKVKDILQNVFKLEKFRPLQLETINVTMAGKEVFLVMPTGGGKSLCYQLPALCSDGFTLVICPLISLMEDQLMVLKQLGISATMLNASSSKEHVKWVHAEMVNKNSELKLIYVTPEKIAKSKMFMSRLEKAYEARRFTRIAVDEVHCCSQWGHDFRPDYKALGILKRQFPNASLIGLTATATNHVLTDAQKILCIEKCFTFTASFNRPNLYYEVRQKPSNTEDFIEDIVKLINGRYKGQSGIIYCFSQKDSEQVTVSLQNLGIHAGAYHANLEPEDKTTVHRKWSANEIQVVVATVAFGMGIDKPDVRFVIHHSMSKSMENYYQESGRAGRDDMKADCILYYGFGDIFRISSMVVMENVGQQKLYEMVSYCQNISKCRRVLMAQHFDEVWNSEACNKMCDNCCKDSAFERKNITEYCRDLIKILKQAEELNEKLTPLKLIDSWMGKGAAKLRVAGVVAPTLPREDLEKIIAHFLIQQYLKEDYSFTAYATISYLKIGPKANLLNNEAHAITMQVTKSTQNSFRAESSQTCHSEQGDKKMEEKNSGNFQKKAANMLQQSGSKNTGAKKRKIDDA
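RECQ1T1 50 nM; forked duplex (20 bp + 30-nt ss tails) 200 nM, ATP 2 mM final; pH 8.0, 2 mM MgCl2, 2.5 ug/ml poly(dI-dC); 15 min compound preincubation; discontinuous kinetic read over 2 h at RT.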
FEN1 inh-2 – qHTS Assay for the Inhibitors of FEN1: Confirmatory Assay for Cherry-picked Compounds; FEN1 flap cleavage, TAMRA/BHQ2 fluorogenic DNA substrate; 880 compounds, 79% hits; Potency, µM, actives largely listed as inhibitors; shares compounds with FEN1 inh-1; further: potency means the concentration at half of the fitted maximal effect; nearly all actives have a fitted effect of over 60% in size
Numbers without * were called inactive; i = inactive; ? = inconclusive; . = no result shown; [ ] = another dose, or the depositor's remark. Sampled rows, rich in hits. Any-hit rate of the full collection: about 1.5%. Unless noted, the call rests on the fitted dose curve; in most records, active means well fitted curve in the direction sought with a large enough effect; inconclusive means small, poorly fitted or top-dose-only effect, or another doubt; inactive means no such curve, though single readings can be large; an effect the other way counts as inactive or inconclusive.

SMILES | GCN5L2 inh | BLM helicase inh | PI5P4Ka inh | FEN1 inh-1 | APEX1 inh | RECQ1 inh | FEN1 inh-2
Cc1ccccc1-c1nc(Nc2ccncc2)c2ccccc2n1 | -28.1% | -11.5% | . | . | -6.4% | -13.9% | .
CCc1ccc2nc3nc(C)cc(C)c3c(N)c2c1 | -5.3% | 136.1% | . | ? | ? | 16.3% | ?
Cc1c(C)c2cccnc2c2ncccc12 | -1.8% | . | -3.2 | 15.8µM* | -28.2% | . | 42.6*
O=C(COC(=O)CNC(=O)C1CCCCC1)NC1CC1 | . | . | . | 9.8% | . | . | .
CCCCN(CCC#N)c1ccc(/C=C/c2ccnc3ccccc23)cc1 | . | . | . | -9.7% | . | . | .
CN(C)c1nc(NC2CCC(NC(=O)c3ccc(F)c(F)c3)CC2)nc2ccccc12 (stereo not drawn) | 0.0% | -8.3% | . | . | 9.6% | 14.5% | .
CCC(C(=O)O)C1OC(C(C)C(O)C(C)C(=O)C(CC)C2OC3(C=CC(O)C4(CCC(C)(C5CCC(O)(CC)C(C)O5)O4)O3)C(C)CC2C)C(C)CC1C (stereo not drawn) | -9.3% | -2.6% | . | . | . | . | .
COC(=O)NC(CCc1ccccc1)C(C(C)=O)C(=O)OC (stereo not drawn) | . | -2.5% | . | . | -0.7% | i | .
O=C1OCCC1N(C(=O)C1CC1)c1cccc(Cl)c1 (stereo not drawn) | -10.1% | 2.5% | . | . | -2.2% | -4.9% | .
Cc1ccc(C(=O)N/C(=C/c2ccc(-c3ccc([N+](=O)[O-])cc3)o2)C(=O)NCCCN(C)C)cc1 | . | . | -7.5 | ? | . | . | 42.6*
COc1cc(/C=C2\SC(=O)N(Cc3ccc(F)cc3)C2=O)cc([N+](=O)[O-])c1O | -0.8% | 4.4% | ? | ? | -4.2% | i | .
O=C(COC(=O)c1ccc([N+](=O)[O-])o1)NCCCc1ccccc1 | -0.7% | . | -6.6 | ? | -29.9% | . | 19*
Cc1nc2ccccc2c2nc3ccccc3n12 | -2.4% | -5.5% | . | 22.4µM* | 21.7% | -0.5% | 26.9*
COc1cc(C(=S)N2CCN(c3ccccc3Cl)CC2)cc(O)c1O | -23.4% | ? | -57.6* | ? | 8.5% | -6.0% | 15.1*
O=C(O)c1ccc(N=C2SCC(=O)N2Cc2ccccc2)cc1 | 0.3% | 1.6% | 2.4 | -1.3% | 3.4% | -6.2% | .
Cc1ccc(-c2csc3nnc(SCC(=O)Nc4nsc(-c5ccccc5)n4)n23)cc1 | . | -9.7% | . | -10.7% | -1.2% | -13.0% | .
CCc1nnc(N/N=C/c2c(Cl)cccc2Cl)n1N | 19.1% | -1.2% | . | 7.2% | -4.6% | -8.5% | ?
O=C(O)c1ccc2c(c1)C(=O)/C(=C\c1ccco1)C2=O | -18.7% | 139.5% | -61.0* | ? | 7.94µM* | ? | 26.9*
C[N+]1(CC(=O)c2ccc(O)c(O)c2)CCOCC1 | . | . | . | -18.2% | . | . | .
CCN(CC)CCNC(=O)c1cc2c(-c3ccc(Cl)cc3)nn(C)c2s1 | -7.4% | 220.4% | -0.8 | 28.2µM* | -10.6% | 24.5% | 37.9*
CC(=O)Nc1ccc(S(=O)(=O)Nc2ccc(S(=O)(=O)N3CCCC3)cc2)cc1 | -3.0% | -2.9% | . | 4.8% | 0.7% | 6.5% | .
COc1ccc(/C=N\NC(=O)c2cc(O)c(O)c(O)c2)cc1COc1ccc(C(=O)OCC(C)C)cc1 | -27.8% | -18.0% | -71.8* | ? | -33.0% | . | 33.8*
CCN1C(=NCc2cccc(Cl)c2)N[C@@H](c2cccc(C(F)(F)F)c2)C(C(=O)OC)=C1C | . | . | . | 2.2% | . | . | .
CN(C)CCNc1ccc2nnn3c4ccc(O)cc4c(=O)c1c23 | . | . | -2.8 | 12.6µM* | . | . | 8.49*
COc1ccc(S(=O)(=O)Nc2cc(Sc3ncn[nH]3)c(O)c3ccccc23)cc1 | ? | ? | . | 6.31µM* | ? | -7.3% | ?
SMILES | GCN5L2 inh | BLM helicase inh | PI5P4Ka inh | FEN1 inh-1 | APEX1 inh | RECQ1 inh | FEN1 inh-2
COc1ccc2[nH]cc(C(=O)CNc3nccs3)c2c1 | . | . | . | -9.9% | . | . | .
COC(=O)C(=O)/C=C(\O)c1c(C)cc(C)cc1C | -15.6% | -2.9% | 10.5 | ? | 1.6% | i | 37.9*
O=C(N/N=C/c1cc(Br)c(O)c(Br)c1)c1cc2c(ccc3ccccc32)o1 | ? | ? | -103.5* | 56.2µM* | ? | . | 42.6*
O=C(c1cccc2ccccc12)N1CCCCC1 | -5.6% | -4.2% | -8.3 | 6.2% | 25.2% | . | .
Cc1cc(C)c2c(N)c3ccccc3nc2n1 | -0.7% | 104.9% | . | 44.7µM* | ? | -3.4% | 37.9*
O=C(O)c1cccc2cccc(-c3c4ccc(=O)c(O)c-4oc4c(O)c(O)ccc34)c12 | . | . | -94.9* | 3.16µM* | . | . | 3.38*
CCc1ccccc1-n1nnc(-c2nsc(NC(=O)c3ccc(C)c(C)c3)n2)c1C | -2.9% | -8.2% | . | -3.3% | . | . | .
CC(=O)c1c(C)[nH]c2ccc(OCC(O)CNCCc3ccccc3)cc12 (stereo not drawn) | . | . | . | 1.3% | . | . | .
O=C(O)CSc1cc(NS(=O)(=O)c2ccc(Cl)cc2)c2ccccc2c1O | 55.3% | 25.1µM* | -54.5* | 35.5µM* | 59.6% | . | 75.7*
O=[N+]([O-])c1ccc2c([N+](=O)[O-])ccc3c2c1CC3 | . | . | -73.7* | . | . | . | ?
Cc1cccc2cc(C(c3nnnn3C(C)(C)C)N(Cc3ccco3)CC3CCCO3)c(=O)[nH]c12 (stereo not drawn) | -9.1% | -14.1% | -24.9 | ? | 28.2µM* | -8.3% | 26.9*

Compound activity (PubChem)
